# This is a sample that favours compounds with a hit; in the whole collection about 2.4% have one here.
# Pol eta inh: DNA polymerase eta (human) inhibition; Q9Y253; recombinant Pol eta, fluorescent DNA replication assay; Potency, µM (top dose mostly 114 µM), actives largely listed as inhibitors; 390,000 compounds, 1.2% hits; AID 588591
#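 Fluorescent replication assay: 50 nM final substrate added after a 15 min room-temperature compound preincubation with 10 nM enzyme. Signal taken at 0 min and again at 10 min.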
# FEN1 inh: blocks human flap endonuclease 1. Potency, µM (titrated, usually from 114 µM), actives largely listed as inhibitors. AID 588795. Recombinant FEN1 flap cleavage, fluorescence, 15 min. 390,000 compounds, 0.35% hits; also: nearly all actives have a fitted effect of over 65% in size
#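 Read-out was taken twice, immediately and after 15 min, following addition of 50 nM substrate to 10 nM FEN1 that had sat with test compound for 15 min at room temperature. Curves came from a four-parameter Hill model.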
# POLK inh: DNA polymerase kappa (human) inhibition | 400,000 compounds, 0.53% hits | Q9UBT6 | purified Pol kappa, fluorescent DNA synthesis assay, 10 min | Potency, µM (series often up to 107 µM), actives largely listed as inhibitors
#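 10 nM Pol kappa was preincubated with compounds for 15 min at room temperature. Reaction started with 50 nM (final) substrate. Fluorescence read kinetically at 0 and 10 min.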
# Pol beta inh: blocks human DNA polymerase beta activity. Potency, µM (doses to about 114 µM), hits mostly inhibitors. 340,000 compounds, 1.3% hits. Pol beta primer extension/strand displacement, fluorescence kinetic. AID 485314
#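 Enzyme-only controls used 10 nM Pol beta; buffer lacking enzyme served as negative control. Compound preincubated 15 min, then 50 nM substrate added; 0 and 10 min reads at room temperature.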
# POLI inh: inhibitors of human DNA polymerase iota | Potency, µM (highest dose often 115 µM), actives largely listed as inhibitors | AID 588590 | 390,000 compounds, 1% hits | Pol iota fluorescent replication assay, 10 min | Q9UNA4
#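 Fluorescent replication assay read twice, at 0 min and 10 min after adding 50 nM (final) substrate. Enzyme (10 nM) and compounds were first incubated 15 min at room temperature; enzyme-free buffer wells were negative controls.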
# WRN helicase inh: blocks human WRN helicase | WRN helicase unwinding, fluorescent forked duplex, kinetic | Potency, µM (doses to about 114 µM), most hits filed as inhibitors | 360,000 compounds, 0.46% hits; also: nearly all actives have a fitted effect of over 55% in size
#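 Kinetic fluorescence helicase assay: unwinding of a quenched forked DNA duplex (100 nM final) with 2 mM ATP final raises red fluorescence (525/598 nm). Compounds sat 15 min at room temperature with 20 nM WRN beforehand.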
# A number is an active result; i = inactive; ? = inconclusive; nt = not tested or not shown; ! = a repeat was not active; [ ] = remark or other dose. Calls follow the shape of the dose curve; as a rule, active = well fitted curve in the direction sought with a large enough effect; inconclusive = small, poorly fitted or top-dose-only effect, or another doubt; inactive = no such curve, though single readings can be large; an effect the other way counts as inactive or inconclusive.
SMILES,Pol eta inh,FEN1 inh,POLK inh,Pol beta inh,POLI inh,WRN helicase inh
COc1ccc2[nH]cc(CCO)c2c1,nt,nt,i[19.4 µM],nt,nt,nt
CN(C)CCOc1ncnc2c1oc1ccccc12,i,i,i,i,i,i
S=c1[nH]nc(-c2ccccc2Cl)n1/N=C/C=C/c1ccco1,50.1µM,i,79.4µM,20µM,?,?
O=C1CCN(Cc2ccccc2)CCN1CCSc1ccccc1,i,i,?,i,79µM!,i
CCN(CC)S(=O)(=O)c1ccc(OC)c(NC(=O)/C=C/c2ccco2)c1,79µM,i,i,i,?,i
O=C1c2cccc3c([N+](=O)[O-])ccc(c23)C(=O)N1O,2.8µM,3.2µM,i,?,i,i
O=C(COc1ccccc1/C=C1\SC(=O)NC1=O)Nc1ccccc1,18µM,i,i,i,?,?
O=C(CCn1c(=O)c2sccc2n(CC(=O)NCc2ccco2)c1=O)NCc1ccccc1,i,i,i,i,?,i
O=C(CCS(=O)(=O)c1ccc(Br)cc1)NCc1ccc(F)cc1,39.8µM,i,?,?,i,i
CCOc1cc(CNc2ccc(O)cc2)cc(Cl)c1OCc1ccccc1,i,i,i,i,25.1µM,nt
Clc1ccc(Cn2c3c(c4ccccc42)CCc2cc4ccccc4nc2-3)cc1,nt,i,i,nt,i,nt
CS(=O)(=O)c1ccc(C(=O)OCC(=O)Nc2cccnc2Cl)cc1[N+](=O)[O-],89µM,i,i,nt,?,i
Cc1ccc(S(=O)(=O)N2[C@@H](c3ccc(Cl)cc3)C(C(=O)O)=CC[C@H]2c2ccc(Cl)c(Cl)c2)cc1,89µM,?,i,nt,?,i[11.6 µM]
O=C1C(=O)c2c(ccc3ccccc23)-c2ccccc21,7.9µM,i,i,nt,i,i[11.6 µM]
Cc1ccc(N=Nc2ccc(N)cc2C)c(S(N)(=O)=O)c1,?,i,i,?,i,i
COc1ccc(/C=N/NC(=O)C(O)(c2ccccc2)c2ccccc2)cc1OC,i,i,i,14µM,i,i
CCOc1ccc(NC(=O)CSc2oc(-c3ccc(C)cc3)nc2S(=O)(=O)c2ccc(C)cc2)cc1,79µM,i,i,3.2µM,i,nt
Cc1ccc2nc(-c3ccc(NC(=O)CN4CCN(C(=O)c5ccco5)CC4)cc3)sc2c1,79µM,i,45µM,32µM,28µM,?
Cn1c(O)c(C2=c3ccccc3=NC2=O)[nH]c1=S,i,i,i,i,i,i
CC(C)OCc1cc(CN2CCN(c3cccc(C(F)(F)F)c3)CC2)c(O)c2ncccc12,i,i,i,i,i,nt
CCCN(C(=O)/C=C/c1nc2ccccc2s1)C1CCS(=O)(=O)C1 (stereo unspecified),i,i,i,nt,i,i
Cc1nc2c(-c3ccccc3)c(C)nn2c(C)c1CCC(=O)NCc1ccc(F)cc1,i,i,i,i,i,nt
NC(=O)c1c(NC(=O)CN2C(=O)NC(Cc3ccccc3)C2=O)sc2c1CCC2 (stereo unspecified),?,i,?,?,44.7µM,i
CCN(CC)CCCOc1cc2nc(N3CCCN(C)CC3)nc(NC3CCN(C)CC3)c2cc1OC,nt,25µM,i,nt,?,nt
C=CCn1c(SCc2nc3sc(C(=O)O)c(C)c3c(=O)[nH]2)nnc1-c1ccc(F)cc1,?,i,i,i,i,i
SMILES,Pol eta inh,FEN1 inh,POLK inh,Pol beta inh,POLI inh,WRN helicase inh
O=C(Nc1ccc([N+](=O)[O-])cc1Cl)c1cc(Br)ccc1O,nt,i,i,nt,i,nt
O=C(Nc1ccccc1)N(Cc1c[nH]c2ccccc12)C1CCCCCC1,i,i,i,i,i,nt
COC1=C(Nc2ccc(C)cc2)C(=O)c2ccccc2C1=O,i,i,i,?,?,i
O=C(O)C1NCCN(C(=O)c2ccc3c(ccc4ccccc43)c2)C1C(=O)O (stereo unspecified),nt,nt,i,nt,nt,nt
COC(=O)CCC(=O)OC1(C)C(=O)C=C2C=C(c3ccsc3)OC=C2C1=O (stereo unspecified),5µM,32µM,20µM,nt,14µM,?
O=C(N/N=C\C=C\c1ccco1)c1cc(-c2ccc3ccccc3c2)n[nH]1,50.1µM,?,79.4µM,15.8µM,31.6µM,i[11.6 µM]
Cc1ccc(/C=C/C(=O)NCc2ccco2)o1,nt,nt,nt,22.4µM,nt,nt
COc1cc2nc(N3CCCCC3)nc(NC3CCN(Cc4ccccc4)CC3)c2cc1OC,nt,39.8µM,i,nt,i,nt
CCn1cc2nc(SCC(=O)Nc3ccccc3F)n(Cc3ccc(C)cc3)c(=O)c2n1,i,i,i,i,i,nt
CC(C)c1ccc(/C=N/NC(=O)c2cc(-c3cccc([N+](=O)[O-])c3)n[nH]2)cc1,?,i,i,22µM,?,i
CCN(CC(=O)Nc1c(F)cccc1F)C(=O)c1ccc(C(=O)c2ccccc2)cc1,i,i,i,nt,i,i
CCCCOCC1CN(c2ccccc2)C(=O)CS1 (stereo unspecified),20µM,i,i,?,i,i[11.6 µM]
CNc1nc(N2CCCN(C)CC2)nc2cc(OC)c(OC)cc12,nt,?,i,nt,?,nt
CN1C(=O)c2ccccc2Sc2ccc(NC(=O)Cc3c(F)cccc3Cl)cc21,i,i,i,20µM,?,nt
COc1cc(/C=N/NC(=O)CC#N)cc(Br)c1O,i,i,i,i,45µM,i
ON=Cc1cccn1-c1ccccc1,i,i,i,i,i,i
C=CC[N+]1([C@H]2C[C@H]3[C@@H]4CC[C@H]5C[C@H](O)[C@@H](N6CCOCC6)C[C@]5(C)[C@H]4CC[C@]3(C)[C@H]2OC(C)=O)CCCC1,nt,nt,i[19.4 µM],nt,nt,nt
COc1ccc(C(=O)Nc2nnc(CC(=O)N/N=C/c3ccc(O)cc3O)s2)cc1,nt,nt,nt,5µM,nt,nt
CN1C[C@@H]2[C@@H]3C(=O)N(Cc4ccccc4)C(=O)[C@@H]3[C@](C)(C1=O)N2C(=O)c1ccccc1,i,i,i,nt,i,i
O=S(=O)(c1ccc(Cl)cc1)N1CCCC(c2nc(-c3ccc(F)cc3)no2)C1 (stereo unspecified),i,i,i,nt,i,i
N#C/C(=C\c1ccc(Sc2ccccc2)o1)c1nc2ccccc2[nH]1,?,?,i,39.8µM,i,?
CC(=O)N(C)c1ccc(N=Cc2c(O)ccc3ccccc23)cc1,i,i,i,i,70.8µM,i
C=C1NN(Cc2ccc(OC)cc2)C(=O)N1c1ccccc1,nt,i,i,nt,i,nt
CC(C)CNC1=CC(=O)CC(c2ccco2)C1 (stereo unspecified),?,i,?,28µM,28µM,i
OCCn1c(CSc2nnc(-c3ccco3)n2-c2ccccc2)nc2ccc(Cl)cc21,?,i,i,20µM,?,i

# Screens from PubChem.
